The values below come from PubChem BioAssay (NCATS).

Each structure is given as a SMILES string. Inconclusive results are not listed. Entries that show only a call come without a potency. Activity calls are given as the source filed them. Calls come from the whole dose curve; as a rule, active = well fitted cell-killing curve with a large enough effect; inconclusive = small, poorly fitted or top-dose-only effect; inactive = flat fitted curve, though single readings scatter. Numbered stars: 1 amine (or outer) side, 2 acyl side, 3 side chain; on linkers, the order of the positions; unused ones are H or OH. Square brackets hold non-standard residues; d marks the D form. Peptide text beside a SMILES is read from it. * marks the point of attachment. ξ: configuration not given here. X4 = O=C(C1CC2(c3ccc(O)cc3)c3ccccc3NC2N1[*:1])[*:2]; ξW = NC(Cc1c[nH]c2ccccc12)C(=O)O; ξY = NC(Cc1ccc(O)cc1)C(=O)O; Octanoyl = CCCCCCCC(=O)*
Potency is the fitted concentration of half-maximal effect.

The nature of the experiment: HPAF-II Cancer Cell Toxicity qHTS against the NCATS CANVASS Library (AID 1347346). Note: nearly all actives have a fitted effect of over 55% in size. The following applies: HPAF-II viability, CellTiter-Glo ATP luminescence, 72 h; series mostly up to 38.3 µM. An excerpt: Natural products and their derivatives continue to be wellsprings of nascent therapeutic potential. However, many laboratories have limited resources for biological evaluation, leaving their previously isolated or synthesized compounds largely or completely untested. To address this issue, the Canvass library of natural products was assembled (https://tripod.nih.gov/canvass), in collaboration with academic and industry researchers, for quantitative high-throughput screening (qHTS) across a diverse set of cell-based and biochemical assays. The pure (>85% purity by liquid chromatography/mass spectrometry [LC/MS]) Canvass library of 346 natural products were submitted by 45 academic laboratories and companies around the world. We collected pure natural products to circumvent deconvolution and structure elucidation due to time and resource limitations. The library was formatted into 1536-well plates and evaluated in 50 qHTS (in an 11-pnt concentration series) bioassays with broad scope of disease-relevant mechanisms. The resulting data set from 50 different assays was then systematically analyzed to identify overall trends and specific natural products with interesting biological activities. Reported herein are the results of each individual qHTS and their corresponding assay protocol. National Center for Advancing Translational Sciences (NCATS), Rockville, MD National Institute of Health (NIH), Bethesda, Maryland
Cancer Cell Toxicity protocol for cell lines COV-362, OV-KATE, OV-SAHO, UWB1.289, UWB1.289-WTBRCA1, HEK-293, HPAF-II, Panc-1005, SW1088, or U-118MG. 1.#In a 1536 well, white solid bottom tissue culture plates (Corning 7494), corresponding cells (COV-362, OV-KATE, OV-SAHO, UWB1.289, UWB1.289-WTBRCA1, HEK-293, HPAF-II, Panc-1005, SW1088, or U-118MG) were dispensed in each well at a final concentration of 1000 cells / well (6uL volume) using the Multidrop Combi (Thermo Fisher Scientific) dispenser. 2.#The plates were incubated for 4 hours at 37 degrees C/5% CO2/95% Rh. 3.#Compounds were pin transferred (~23nL volume) via Wako Pin-tool (Wako Automation, Richmond VA) equipped with a 1536 pin head. The assay plates were treated with compounds in an 11-pnt concentration series with a final concentration range of […] to 85uM. 4.#Bortezomib was used as a single dose control (0.5mM column 4, rows 1 - 32) at a final concentration of 1.9uM and as a 16pnt titration (1mM; 1:2 dilution; 16-points; n = 2; column 3, rows 1 - 32) with final concentration range of 0.1nM - 3.8uM. 5.#The assay plates were incubated for 72 hours at 37 degrees C/5% CO2/95% Rh. 6.#3uL CellTiter-Glo detection reagent was then added to the plates (columns 2 - 48, rows 1 - 32) and incubated at room temperature for additional 15min. 7.#Luminescence signal was acquired via the ViewLux plate reader (PerkinElmer) using a clear filter, 2 second exposure and 2x binning settings.
With `O=C(O)Cc1c[nH]c2ccccc12`, the Potency entry was “inactive”. For `C/C=C/C(=O)[C@@H](C)C1=CC(=O)C2=C(O[C@@]34CC[C@H](O)C(C)(C)[C@@H]3CC[C@H](C)[C@@]4(C)C2)C1=O`, the Potency is 3.75 µM (active).

Consider `OCc1ccc2ocnc2c1`, for which the Potency entry is “inactive”. The value for `COc1ccc(/C=C2\COc3cc(O)ccc3C2=O)cc1` was “inactive”; that for `CCCCCCC[C@@H](C/C=C/CCC(=O)NCCc1c[nH]c2ccccc12)OC` was “inactive”; that for `CCC1=C2CCCN3C(=O)O[C@H]([C@H]1OC(C)=O)[C@H]23` was “inactive”.

In the case of `C=C1C[C@@]23C=CC(=O)[C@@](C)(CCC(=O)Nc4c(O)ccc(C(=O)O)c4O)C2C[C@@H]1C(O)C3` (stereo not given in full), the Potency entry is “inactive”. Turning to `CC1=CC2=C[C@H](C)C[C@@]23OC(=C(C)C3=O)CC(C)(C)/C=C/C1=O`, the Potency is 0.668 µM (active). The value for `Oc1ccc([C@H]2Oc3ccc(/C=C/c4cc(O)cc(O)c4)cc3C2c2cc(O)cc(O)c2)cc1` (stereo not given in full) was “inactive”; that for `CC(=O)O[C@H]1CC[C@@]2(C)C(CC[C@]3(C)C2CC=C2C4CC(C)(C)CC[C@]4(C)CC[C@]23C)C1(C)C` (stereo not given in full) was “inactive”. `O=C(O)CC1OCc2c(O)cccc21` (stereo not given): the Potency result was “inactive”. Consider `CC(O)/C=C/C1(O)C(C)(C)CC(O)CC1(C)O` (stereo not given), for which the Potency entry is “inactive”. For `CO[C@@H]1C[C@@H](C[C@H]2CC[C@H](C)[C@H]([C@@H](C)C(=O)O)O2)O[C@]2(O[C@](C)([C@H]3CC[C@@](C)([C@@H]4O[C@@H]([C@H]5O[C@](C)(O)[C@H](C)C[C@@H]5C)C[C@@H]4C)O3)C[C@H]2C)[C@@H]1C`, the Potency was 9.43 µM (active).

As for `CC[C@H](C)[C@H](NC(=O)C(Cc1ccc(O)cc1)NC(=O)C(Cc1c[nH]c2ccccc12)NC(=O)[C@H](C)N)C(=O)N1C(C(=O)NC(Cc2ccc(O)cc2)C(=O)O)CC2(c3ccc(O)cc3)c3ccccc3NC12` (stereo not given in full) (H-A[ξW][ξY]I[X4][ξY]-OH), the Potency entry is “inactive”.

Turning to `CC1(C)C=Cc2c(ccc3c2OC[C@@H](c2ccc(O)cc2O)C3)O1`, the Potency result is “inactive”. Turning to `CC1C(=O)C23CCC1C[C@]21O[C@@H]2C(C)(C)C=CC(=O)[C@@]23COC1=O` (stereo not given in full), the Potency result is “inactive”. Turning to `COc1cc(/C=C/C(=O)O)ccc1O`, the Potency entry was “inactive”. On to `CN1CC[C@]2(c3cccc4c3N[C@@H]3N(C)CC[C@]43[C@@]34CCN(C)[C@@H]3Nc3ccccc34)c3ccccc3N[C@H]12`, for which the Potency was 18.8 µM (active). Turning to `O=C1CC(c2cc(O)cc(O)c2)Oc2cc(O)ccc21` (stereo not given), the Potency entry was “inactive”. For the compound `C/C(=C\[C@H](C)C(=O)CCCC1CC(=O)NC(=O)C1)C(O)[C@@H](C)[C@H](O)C/C=C/CC/C=C/C(=O)O` (stereo not given in full), the Potency result was “inactive”. `CC(=O)[C@@H]1[C@@H](O)C[C@H]2[C@]3(C)CC[C@H]4C(C)(C)CCC[C@]4(CO)[C@H]3C[C@H]3OC(=O)[C@@H]1[C@@]32C`: the Potency result was “inactive”. For `C[C@@H]1C(=O)[C@]23CC[C@H]1C[C@]21O[C@H]2C(C)(C)C=CC(=O)[C@]23COC1=O`, the Potency result is “inactive”.

Turning to `C=C1C[C@@]23C=CC(=O)[C@@](C)(CCC(=O)Nc4c(O)ccc(C(=O)O)c4O)C2C[C@@H]1CC3O` (stereo not given in full), the Potency result is “inactive”. For the compound `CC(C)=CCC/C(C)=C/Cc1c(O)c(CC=C(C)C)c(O)c2c(=O)c3cc(O)ccc3oc12`, the Potency was 13.3 µM (active). The value for `C=C[C@]1(C)CC[C@@H]([C@H](C)C(=O)/C=C/C(C)C)O1` was “inactive”; that for `CN1CC[C@]2(c3cccc4c3N[C@@H]3N(C)CC[C@]43[C@@]34CCN(C)[C@@H]3Nc3c([C@]56CCN(C)[C@H]5Nc5ccccc56)cccc34)c3ccccc3N[C@H]12` was 8.41 µM (active); that for `O=C(O)[C@@]12COC3(O)C1CCN1CC[C@H]3[C@@H]1c1c2[nH]c2ccccc12` was “inactive”. Take `CN1CCc2cc3c(c4c2[C@H]1[C@@H](O)c1ccccc1-4)OCO3`: the Potency is 13.3 µM (active). The value for `CCCCCCCC(=O)N[C@@H](CC(C)C)C(=O)N[C@H](C=O)CCC(=O)O` (Octanoyl-Leu-Glu-aldehyde) was “inactive”; that for `O=Cc1ccc2n1C[C@@]1(OC2)O[C@H](CO)[C@@H](O)[C@@H]1O` was “inactive”; that for `COc1c(O)cc2oc(-c3ccccc3)cc(=O)c2c1O` was “inactive”.

As for `C/C1=C\CC(=O)/C=C/C=C\c2csc(n2)[C@@H](C)NC(=O)C[C@@](S)([C@@H](C)C(=O)O)CC1`, the Potency entry was “inactive”. With `C=CC(=C)CC[C@]1(C)[C@H]2C[C@H](OC(=O)C(C)CC)C=C3[C@H](OC(C)=O)O[C@H](OC(C)=O)[C@@]32[C@H](OC)C[C@@H]1C` (stereo not given in full), the Potency was 3.43 µM (active).

`CO[C@@H]1[C@H](O)[C@@H](C)O[C@@H](OC[C@H]2/C=C/C=C/C(=O)C(C)C[C@H](C)C(O[C@@H]3O[C@H](C)CC4(OC(=O)O[C@@H]4C)C3O)[C@@H](C)/C=C/C(=O)OC2C)[C@@H]1OC` (stereo not given in full): the Potency result is “inactive”. For the compound `C[C@H]1C[C@@H]([C@@H]2CC[C@]34O[C@H](CC[C@@]35C[C@H](C)C(=O)O5)CN24)OC1=O`, the Potency result is “inactive”. Take `CC12C[C@]3(O)O[C@@H](O1)[C@]1(COC(=O)c4ccccc4)[C@@H]3CC21OC1OC(CO)C(O)C(O)C1O` (stereo not given in full): the Potency result is “inactive”. With `C[C@@H](O)[C@H]1OC(=O)C=C2[C@]3(C)[C@H]4[C@H](OC(=O)[C@@]4(C)[C@@H](O)[C@H]4O[C@H]43)[C@H]3O[C@@]231`, the Potency was 3.35 µM (active). In the case of `O=C(O)CC1OC(=O)c2c(O)cccc21` (stereo not given) it was “inactive”. As to `CCCCCCCCCCCCCCCC(=O)OC/C=C(\C)CCCC(C)CC(C)C(C)C` (stereo not given), the Potency was 0.298 µM (active). The value for `O=Cc1ccc2n1C[C@@]1(C[C@H](O)[C@H](O)CO1)OC2` was “inactive”.
